KB-V1 MDR tox = kills drug-selected multidrug resistant KB-V1 cells. KB-V1 MDR cells viability, CellTiter-Glo, 72 h. Potency, µM (top dose mostly 46.1 µM), most hits filed as cytotoxic. 400,000 tested, 3.4% active. AID 1347076; note: % is set by controls: 0 for no effect and ±100 for the full control effect; nearly all actives have a fitted effect of over 60% in size
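In this primary screen, KB-V1 cells overexpressing P-gp are incubated with library compounds (lowest to highest concentration) for 72 h at 37 degrees C before a luminescent ATP viability read.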
PINK1 expr mod = PINK1 expression modulation; PINK1 immunofluorescence, high-content cytometry, 24 h; Potency, µM (titrated, usually from 76.6 µM), inactives show at the top dose activation (PINK1 increase), usual class: activators; 410,000 tested, 0.2% active; AID 624263; active = well fitted activation curve with a large enough effect; inconclusive = small, poorly fitted or top-dose-only effect; cell line not stated here; note: % of control where 0% means no effect; nearly all actives have a fitted effect of over 65% in size
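Measures PINK1 amount and localization on or inside mitochondria by immunofluorescence. Stable cells get compounds at 5 concentrations for 24 hours before fixation and staining; CCCP controls included.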
MCF10A rerep = DNA re-replication induction in MCF 10a cells | MCF 10A DNA re-replication, Hoechst nuclear intensity, 48 h | Potency, µM (top dose mostly 46.1 µM), for the others: at the top dose activity, positive = re-replication, usual class: activators | 350,000 tested, 2.9% active | AID 624296; note: % of control where 0% means no effect; nearly all actives have a fitted effect of over 50% in size
ALOX12 inh = blocks human arachidonate 12S-lipoxygenase. purified 12hLO, xylenol orange hydroperoxide absorbance. Potency, µM (series often up to 108 µM), without a hit: at the top dose activity change, negative = inhibition, usual class: inhibitors. AID 1671190. 580,000 tested, 1.1% active. P18054; note: % is set by controls: 0 for no effect and ±100 for the full control effect
Target sequence (P18054 whole entry, looked up): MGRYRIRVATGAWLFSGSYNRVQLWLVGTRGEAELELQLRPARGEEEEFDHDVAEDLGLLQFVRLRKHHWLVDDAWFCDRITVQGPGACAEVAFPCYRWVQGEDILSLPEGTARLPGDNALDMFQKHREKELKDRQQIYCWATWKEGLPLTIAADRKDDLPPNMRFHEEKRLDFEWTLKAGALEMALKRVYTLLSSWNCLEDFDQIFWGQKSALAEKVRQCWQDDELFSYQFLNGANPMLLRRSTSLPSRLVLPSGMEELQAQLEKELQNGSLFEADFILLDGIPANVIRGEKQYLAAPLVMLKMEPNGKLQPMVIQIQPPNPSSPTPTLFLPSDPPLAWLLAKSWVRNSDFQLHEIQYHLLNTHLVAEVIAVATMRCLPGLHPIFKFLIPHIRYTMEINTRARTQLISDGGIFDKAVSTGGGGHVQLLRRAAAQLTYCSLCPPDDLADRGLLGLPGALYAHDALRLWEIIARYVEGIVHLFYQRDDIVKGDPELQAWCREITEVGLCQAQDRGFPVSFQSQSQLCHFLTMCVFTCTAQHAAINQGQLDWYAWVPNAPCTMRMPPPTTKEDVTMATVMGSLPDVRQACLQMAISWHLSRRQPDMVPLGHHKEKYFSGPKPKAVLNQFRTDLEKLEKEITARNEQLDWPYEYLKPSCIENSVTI
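Hydroperoxide product was detected by ferrous iron/xylenol orange as the 573 to 405 nm absorbance ratio. Arachidonic acid at 40 uM (final) was turned over for 30 min at room temperature by 150 nM human 12hLO, pH 7.0 Hepes buffer, after 15 min compound preincubation.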
KB-3-1 cytotox = KB-3-1 parental cell cytotoxicity. KB-3-1 viability, CellTiter-Glo ATP luminescence, 72 h. Potency, µM (titrated, usually from 46.1 µM), hits mostly cytotoxic. 400,000 tested, 1.4% active. AID 1347075; note: % is set by controls: 0 for no effect and ±100 for the full control effect; nearly all actives have a fitted effect of over 60% in size
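72 h, 37 °C compound treatment of KB-3-1 parental cells; CellTiter-Glo added, 10 min, luminescence read. Data corrected against DMSO-only plates and normalized before curve fitting.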
SW480 rerep = inducers of DNA re-replication in SW480 colon cancer cells; SW480 DNA re-replication, Hoechst DNA content imaging, 48 h; Potency, µM (doses to about 46.1 µM), for the others: at the top dose re-replication activation, most hits filed as activators; 340,000 tested, 1.8% active; AID 624297; note: % of control where 0% means no effect; nearly all actives have a fitted effect of over 55% in size
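DNA re-replication was detected as more nuclei of elevated Hoechst intensity after 48 hr exposure to compound (23 nL pinned per well of 250 cells).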
* = called active by the depositor; [ ] = remark or other dose. Compounds with a hit are over-represented: about 5.8% of the library has one in this group of screens. Unless noted, calls come from the whole dose curve; as a rule, active = well fitted curve in the direction sought with a large enough effect; inconclusive = small, poorly fitted or top-dose-only effect, or another doubt; inactive = no such curve, though single readings can be large; an effect the other way counts as inactive or inconclusive. Potency is the fitted concentration of half-maximal effect.

How did O=C(Nc1ncc2c(n1)-c1ccccc1CC2)c1ccc(Cl)cc1 do in these assays?
KB-V1 MDR tox: 9.2µM*; PINK1 expr mod: 1%[38.3 µM]; MCF10A rerep: 10%; ALOX12 inh: -9%; KB-3-1 cytotox: inactive; SW480 rerep: 14%

What do the screens show for `Brc1ccccc1-c1nnc2sc(-c3ccc4c(c3)OCCO4)nn12`?
KB-V1 MDR tox: inconclusive; MCF10A rerep: 6.5µM*; ALOX12 inh: 5%; KB-3-1 cytotox: inactive; SW480 rerep: inconclusive

How did Nn1c(SCC(=O)Nc2cccc(C(F)(F)F)c2)nnc1-c1cc(-c2ccc(Cl)cc2)n[nH]1 do in these assays?
ALOX12 inh: 5%

Results for O=S(Cc1ccc(Br)cc1)Cc1nnc(SCc2ccc(Cl)cc2)n1-c1ccccc1 (stereo unspecified) ?
KB-V1 MDR tox: 2.3µM*; PINK1 expr mod: 5%; MCF10A rerep: inconclusive; ALOX12 inh: inconclusive; KB-3-1 cytotox: inconclusive; SW480 rerep: -4%

What do the screens show for `O=C(NCCN1CCN(c2ccccc2)CC1)c1cccn2c(=O)c3cc(Cl)ccc3nc12`?
KB-V1 MDR tox: inactive; PINK1 expr mod: 4%[38.3 µM]; MCF10A rerep: 4.1µM*; ALOX12 inh: -17%; KB-3-1 cytotox: inactive; SW480 rerep: -1%

What do the screens show for `CC(C(=O)N1CCN(Cc2ccccc2)CC1)n1nc(C(=O)O)c2ccccc2c1=O` (stereo unspecified)?
ALOX12 inh: 2%

Results for CCCn1c(=O)c(C(=O)NCc2ccccc2Cl)c(O)c2ccccc21 ?
KB-V1 MDR tox: inactive; PINK1 expr mod: 23%; MCF10A rerep: inconclusive; ALOX12 inh: 18%; KB-3-1 cytotox: inactive; SW480 rerep: -10%

What do the screens show for `COc1ccc(-n2c(-c3ccccc3)nnc2-c2ccc(Cl)cc2)cc1`?
KB-V1 MDR tox: inactive; PINK1 expr mod: 1%; MCF10A rerep: -9%; ALOX12 inh: 0%; KB-3-1 cytotox: inactive; SW480 rerep: -9%

What do the screens show for `CCN1c2cc(C(=O)Nc3ccc(Br)cc3)ccc2C(=O)N2CCCCCC21` (stereo unspecified)?
ALOX12 inh: -15%

Results for COc1ccc2nc(SCC(=O)N(C)C3CCCCC3)[nH]c2c1 ?
KB-V1 MDR tox: 21µM*; PINK1 expr mod: 0%; MCF10A rerep: 0%; ALOX12 inh: 0%; KB-3-1 cytotox: inactive; SW480 rerep: 2%

Results for Cc1ccc(C2CC(c3ccccc3)=NN2c2ccccc2)o1 (stereo unspecified) ?
KB-V1 MDR tox: inactive; PINK1 expr mod: 19%; MCF10A rerep: 18µM*; ALOX12 inh: inconclusive; KB-3-1 cytotox: inactive; SW480 rerep: 15µM*

How did O=c1cc(-c2ccccc2)nc2cc(-c3ccc(F)cc3)[nH]n12 do in these assays?
KB-V1 MDR tox: inconclusive; PINK1 expr mod: 8%; MCF10A rerep: inconclusive; ALOX12 inh: 57%; KB-3-1 cytotox: inconclusive; SW480 rerep: inconclusive

What do the screens show for `COc1ccccc1NC(=O)c1cc(-c2ccccn2)nc2ccccc12`?
ALOX12 inh: -3%

How did CC(C)(C)c1ccc(/C=C(\c2nc3ccccc3[nH]2)S(=O)(=O)c2ccccc2)cc1 do in these assays?
KB-V1 MDR tox: inconclusive; PINK1 expr mod: -1%; MCF10A rerep: 5.2µM*; KB-3-1 cytotox: inconclusive; SW480 rerep: 8.2µM*

Results for COCCNC(=O)NC(=O)CSc1nc(-c2ccco2)nc2ccccc12 ?
ALOX12 inh: -7%

How did COc1ccccc1C(NC(=O)C1CCN(CCOc2ccccc2)CC1)c1ccccn1 (stereo unspecified) do in these assays?
KB-V1 MDR tox: inactive; PINK1 expr mod: 2%; ALOX12 inh: -2%; KB-3-1 cytotox: inactive

What do the screens show for `CCc1nc(SCC(=O)Nc2ccc3c(c2)OCCO3)c2oc3ccccc3c2n1`?
KB-V1 MDR tox: 21µM*; PINK1 expr mod: -3%; MCF10A rerep: 23µM*; ALOX12 inh: 32%; KB-3-1 cytotox: inconclusive; SW480 rerep: 1%

How did COc1c(C(=O)Nc2ccc3[nH]c(=O)[nH]c3c2)cc2ccccc2c1Br do in these assays?
KB-V1 MDR tox: inactive; PINK1 expr mod: 1%; MCF10A rerep: 11µM*; ALOX12 inh: -30%; KB-3-1 cytotox: inactive; SW480 rerep: inconclusive

How did Cc1cccc2c(C(=O)N3CCCCC3)cc(-c3ccccc3)nc12 do in these assays?
KB-V1 MDR tox: inconclusive; PINK1 expr mod: 1%; MCF10A rerep: inconclusive; ALOX12 inh: inconclusive; KB-3-1 cytotox: inactive; SW480 rerep: inconclusive

Results for O=C(CN1CCSC1=NCc1ccccc1)c1ccc(Cl)cc1 ?
KB-V1 MDR tox: 16µM*; PINK1 expr mod: 13%; MCF10A rerep: -3%; ALOX12 inh: -22%; KB-3-1 cytotox: inactive; SW480 rerep: -75%

How did Cc1c(-c2ccc(F)cc2)[nH]c2ccc(CNC(=O)c3n[nH]c4c3CCCC4)cc12 do in these assays?
ALOX12 inh: 29%

How did c1ccc(C(CNCc2ccncc2)N2CCCC2)cc1 (stereo unspecified) do in these assays?
ALOX12 inh: 32%

How did CCCn1c(=O)n(CC(=O)Nc2ccccc2OC)c(=O)c2c1nc(C)n2CCOC do in these assays?
ALOX12 inh: 21%

How did COc1ccc2[nH]c(CNC(=O)C(c3ccc(F)cc3)N(C)C)cc2c1 (stereo unspecified) do in these assays?
ALOX12 inh: 0%

What do the screens show for `Cc1ccc(NC(=O)c2cc(S(=O)(=O)NCCC3=CCCCC3)ccc2F)cc1`?
KB-V1 MDR tox: 2.3µM*; PINK1 expr mod: 7%; MCF10A rerep: inconclusive; ALOX12 inh: -20%; KB-3-1 cytotox: inconclusive; SW480 rerep: 25%

What do the screens show for `CC(/C=C1\SC(=S)N(CCCC(=O)Nc2ccc(C(=O)O)cc2)C1=O)=C\c1ccccc1`?
KB-V1 MDR tox: inactive; PINK1 expr mod: inconclusive; MCF10A rerep: inconclusive; ALOX12 inh: 45µM*; KB-3-1 cytotox: inactive; SW480 rerep: 9%

Results for N#Cc1c(C#N)c(SSc2c(C#N)c(C#N)c(N)n2-c2ccccc2)n(-c2ccccc2)c1N ?
KB-V1 MDR tox: inconclusive; PINK1 expr mod: inconclusive; MCF10A rerep: -6%; ALOX12 inh: 0.35µM*; KB-3-1 cytotox: inactive; SW480 rerep: inconclusive

Results for O=C(CC1CNCCO1)N1CCc2nc(-c3ccc(Cl)cc3)[nH]c2C1 (stereo unspecified) ?
ALOX12 inh: 1%

Results for Cn1cc(C#N)cc1C(=O)N1CCCC(C)(Cc2ccc3c(c2)OCO3)C1 (stereo unspecified) ?
ALOX12 inh: 5%

Screening results (PubChem)
